# FMDV inh = antivirals against foot and mouth disease virus | FMDV antiviral cell-based qHTS | Potency, µM (titrated, usually from 57.9 µM), for inactives: at the top dose activity change, negative = inhibition, usual class: inhibitors | 410,000 tested, 1.2% active; calls by dose curve; tested in HEK293T cells; further: read-out not given here; potency means the concentration at half of the fitted maximal effect; nearly all actives have a fitted effect of over 45% in size
# AmpC inh detg = blocks E. coli AmpC beta-lactamase in detergent assay; P00811; AmpC hydrolysis of nitrocefin, absorbance 480 nm, 0.01% Triton; Potency, µM (titrated, usually from 114 µM), without a hit: at the highest dose activity change, negative = inhibition, hits mostly inhibitors; 370,000 tested, 0.041% active;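 further: potency means the concentration at half of the fitted maximal effect; 0% = no-compound wells and -100% = no-enzyme wells; nearly all actives have a fitted effect of over 25% in size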
# Target sequence (P00811 whole entry, looked up): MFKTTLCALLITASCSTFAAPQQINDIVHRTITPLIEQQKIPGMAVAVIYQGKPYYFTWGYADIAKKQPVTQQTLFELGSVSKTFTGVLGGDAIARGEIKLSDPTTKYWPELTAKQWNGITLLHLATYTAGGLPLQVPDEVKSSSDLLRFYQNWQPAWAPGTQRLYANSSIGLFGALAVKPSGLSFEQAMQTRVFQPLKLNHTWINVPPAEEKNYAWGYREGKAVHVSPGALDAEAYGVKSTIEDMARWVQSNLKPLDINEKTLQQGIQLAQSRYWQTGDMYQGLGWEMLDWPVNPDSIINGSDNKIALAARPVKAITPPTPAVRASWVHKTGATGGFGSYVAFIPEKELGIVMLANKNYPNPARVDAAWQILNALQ
#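 20 mM phosphate pH 7.0 + 0.01% (detergent screen) or 0.0001% Triton X-100; 5.3 nM AmpC reagent; cpd preinc 15 min RT; nitrocefin (800 uM stock) to start; A480 q20 s × 4 min; Activity was normalised to no-enzyme and no-compound control wells.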
# HCV inh = inhibitors of hepatitis C virus infection; Huh7.5.1 HCVcc-Cre infection, luciferase reporter, 44 h; Potency, µM (doses to about 41.8 µM), for the others: at the top dose activity change, negative = inhibition, usual class: inhibitors; 340,000 tested, 3.4% active; further: potency means the concentration at half of the fitted maximal effect
#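 Cells seeded at 1,000/well and cultured 4 h, then compounds added followed by HCVcc-Cre virus (~0.5 moi). After 44 h further culture, luciferase substrate was added, plates held 15 min at room temperature, and luminescence read for 15 sec.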
# HCMV inh = blocks human cytomegalovirus replication. HFF cells, HCMV-luciferase reporter, 72 h; stronger effect = lower value. activity change, negative = inhibition, % at 57.5 µM. 410,000 tested, 4.5% active; in the data active means activity change below about -60%; inconclusive means no clear call, values can overlap the other calls; inactive means above about -39%
#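 After 16 h attachment at 37C, HFF cells received test compound and HCMV-luciferase (1 PFU/cell); reporter luminescence read 72 h later, data normalized against buffer-only and known inhibitor Salinomycin.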
# AmpC inh no detg = AmpC beta-lactamase inhibition without detergent; AmpC nitrocefin hydrolysis, absorbance 480 nm, 0.0001% Triton; Potency, µM (highest dose often 57.1 µM), without a hit: at the highest dose activity change, negative = inhibition, hits mostly inhibitors; 330,000 tested, 0.52% active;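 further: potency means the concentration at half of the fitted maximal effect; plate controls were no compound for no effect and no enzyme for full effect; nearly all actives have a fitted effect of over 20% in size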
#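 20 mM phosphate pH 7.0 + 0.01% (detergent screen) or 0.0001% Triton X-100; 5.3 nM AmpC reagent; cpd preinc 15 min RT; nitrocefin (800 uM stock) to start; A480 q20 s × 4 min; Activity was normalised to no-enzyme and no-compound control wells.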
# Numbers without * were called inactive; ? = inconclusive; · = not tested or not shown. Rows were chosen to be rich in hits. Some 7.3% of all compounds tested hit in one or more screens of this group. Unless noted, the call rests on the fitted dose curve; in most records, active means well fitted curve in the direction sought with a large enough effect; inconclusive means small, poorly fitted or top-dose-only effect, or another doubt; inactive means no such curve, though single readings can be large; an effect the other way counts as inactive or inconclusive. Unless noted, on the % scale 0 is the no-effect control and ±100 the full control effect.
SMILES,FMDV inh,AmpC inh detg,HCV inh,HCMV inh,AmpC inh no detg
O=C(NCCCN1CCN(c2ccccc2F)CC1)c1sc2ncccc2c1-n1cccc1,-11%,19%,·,-19,·
COc1cccc(CNc2nc3cc(-c4ccc(F)cc4)sc3c(=O)n2C)c1,-13%,·,·,-13,·
C/C(Cn1cnc([N+](=O)[O-])n1)=N\NC(=O)c1ccc(F)cc1,-5%,?,-3%,84,-20%
Cc1ccc(S(=O)(=O)CC(CN2CCCCC2)N2CCCCC2)cc1 (centres undefined),28µM*,2%,16µM*,-99*,-3%
Cc1ccc(-c2n[nH]c3c2C(c2cccs2)N(c2ccc(Cl)cc2)C3=O)cc1 (centres undefined),?,5%,·,-105*,·
Oc1ccccc1CNn1cnnc1,-8%,3%,27%,-100*,-16%
COc1ccc(N2CCN(C(=O)NCc3ccc(OC)c(OC)c3)CC2)cc1,2%,?,7%,-68*,1%
O=C(CCN1C(=O)S/C(=C\c2ccccc2)C1=O)N1CCCCC1,0%,-5%,-5%,-2,42%
O=C(NCCO)c1cn(C2CCN(Cc3c(F)cccc3Cl)CC2)nn1,-19%,·,·,·,·
Cc1cc(C)cc(NC(=O)C2CCN(S(=O)(=O)c3c(C)noc3/C=C/c3ccco3)CC2)c1,-25%,4%,·,-38,·
FCCCOc1ccc(-c2nccc(-c3ccc(Cl)cc3)n2)cc1,-2%,5%,3%,-32,0.11µM*
CCC(CO)Oc1cc(NCc2cc(C)cc(C)c2)c2ncn(C(C)C)c2c1 (centres undefined),-2%,·,1.6µM*,7,188%
Cc1ccc(C(=O)Nc2nc3ccccc3[nH]2)cc1,11µM*,-6%,2%,-84*,-30%
COCCN1C(=O)COCc2cc(-c3ccc(N(C)C)cc3)ccc21,·,·,·,47,·
COC(=O)c1c(C)nc2c(c(SC)nn2-c2ccccc2)c1N,-19%,13%,11µM*,-19,-14%
O=C(Cc1ccc(F)cc1)N1CCC(c2nc3c(nnn3Cc3ccc(Cl)cc3)c(=O)[nH]2)CC1,-25%,0%,·,11,·
CCOC(=O)/C(=C\c1cccc(O)c1)c1nc2sc(C)c(C)c2c(=O)[nH]1,11µM*,-6%,1%,-99*,-17%
COc1ccccc1C(=O)N=C1SC2CS(=O)(=O)CC2N1c1ccccc1 (centres undefined),9%,-2%,12%,-21,-5%
Cc1cc(Cl)c(S(=O)(=O)N2CCN(c3ccc(F)cc3)CC2)cc1OCC(=O)NC1CCCCC1,?,-12%,0.79µM*,-98*,0%
COc1ccccc1C(=O)NCCC(=O)Nc1nc2ccccc2[nH]1,0%,-2%,?,74,-10%
CCCCN(C)C(=O)C1CCN(CCCc2ccccc2)CC1,-17%,?,3%,18,80%
O=C(Nc1nc(-c2ccccn2)cs1)Nc1ccc(F)cc1F,-7%,0%,?,?,87%
CCN1CCc2c(OCC(=O)N3N=C(c4cccs4)CC3c3ccc(F)cc3)cccc2C1=O (centres undefined),-24%,-7%,10µM*,-6,40%
O=C(CSc1nc(O)cc(=O)n1-c1ccccc1)Nc1ccc2c3c(cccc13)CC2,-6%,-15%,9%,22,-45%
Cc1ccn(CCC(=O)NC2CCCc3c2cnn3-c2cccc(C)c2C)n1 (centres undefined),-11%,-4%,-8%,?,60%
SMILES,FMDV inh,AmpC inh detg,HCV inh,HCMV inh,AmpC inh no detg
CCCCN1C(=O)C(CC(=O)NCC2CCCCC2)CC(C(=O)N(C)C)=C1C (centres undefined),-1%,·,·,-105*,·
N#CC1CN(C(c2ccccc2)c2ccccc2)C1,-13%,-9%,16%,?,0%
O=C(CSc1oc(-c2ccccc2)nc1S(=O)(=O)c1ccccc1)NCC1CCCO1 (centres undefined),-20%,-10%,?,-9,60%
O=C(Nc1ccc(CN2CCOCC2)cc1)c1ccc(-c2cccc(Cl)c2)o1,35µM*,-1%,?,-86*,221%
C=CCSc1n[nH]c(-c2ccc(OC)cc2)n1,47%,-1%,20%,73,-20%
CN1CCN(NC(=S)Nc2ccc(Oc3ccccc3)cc2)CC1,?,3%,?,-67*,45%
CC(=O)c1cccc(Nc2ccc(-c3ccccc3F)nn2)c1,28%,3%,?,77,-48%

# High-throughput results (PubChem)
